The panel holds about 83,000 compounds, 20% with a hit somewhere; the sample as a whole holds those more often.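 Activity criterion: percent growth below 10, measured after cells in 96-well plates were exposed to a single compound concentration for 48 hours.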 Calls of active or inactive are those of the source.
How the values were obtained:
Test in all cases: NCI-60 one-dose screen, 48 h (100 = growth as untreated, 0 = no growth, -100 = all killed)
Settings in all cases: 10 µM unless noted
[1] = test system: RPMI-8226 leukemia
[2] = test system: OVCAR-8 ovarian
[3] = test system: OVCAR-5 ovarian
[4] = test system: OVCAR-4 ovarian
[5] = test system: SK-OV-3 ovarian
[6] = test system: IGROV1 ovarian
[7] = test system: OVCAR-3 ovarian
[8] = test system: HS 578T breast
[9] = test system: NCI/ADR-RES ovarian
[10] = test system: SR leukemia

Measured: growth

CCN1C(=O)N(CC)C2Nn3c(s/c(=C\c4ccc(OC)cc4)c3=O)=NC21 (stereo not drawn)
inactive: [1] 69.8% | [2] 67.3% | [3] 83.9% | [4] 63.7% | [5] 62.7% | [6] 54.8% | [7] 19.2% | [8] 43.6% | [9] 44.2%

Cc1nc2sccn2c1-c1nc2sccn2c1/C=C1/C(=O)Nc2ccccc21
inactive: [1] 20.1% | [2] 52.1% | [3] 41.8% | [4] 63.6% | [5] 31.2% | [8] 31.8% | [9] 47.9%
active: [6] -15.5% | [7] -30.9%

CCCCN1C=CCN(CCCC)C1
inactive: [1] 37.9% | [2] 44.2% | [3] 82.7% | [4] 42.6% | [5] 84.2% | [6] 46.4% | [7] 13.1% | [8] 88.9% | [9] 108%

O=C1NN(C(=O)c2ccccc2)C(c2ccc(Cl)c(Cl)c2)=C/C1=C\c1ccc([N+](=O)[O-])cc1
inactive: [1] 59.2% | [2] 89.3% | [3] 113% | [4] 75.2% | [5] 96.7% | [6] 84.3% | [7] 86.6% | [8] 78.3% | [9] 92.6%

CN(CCN(C)c1ccc(C(=N)N)cc1)c1ccc(C(=N)N)cc1
inactive: [1] 46.8% | [2] 107% | [3] 90.9% | [4] 98% | [5] 140% | [6] 26% | [7] 87.9% | [8] 108% | [9] 104%

O=Cc1cc2ccccc2nc1Oc1ccc(C(F)(F)F)cc1
inactive: [10] 23.6% | [2] 91% | [3] 99.2% | [5] 81.5% | [6] 68.3% | [7] 96.7% | [8] 89.7% | [9] 92.9%

N#Cc1c(-c2ccccc2)nc2c(c(-c3ccccc3)nn2-c2ccccc2)c1-c1ccc(O)cc1
inactive: [1] 12.9% | [2] 56% | [3] 81.2% | [4] 72.2% | [5] 71.1% | [6] 72% | [7] 54.2% | [8] 15.9%

CCCCC/C=C/C(C)=C/C1CC(C)C/C=C/CCC(O)C(OC(N)=O)CCC(C)CC(O)C(C)C(=O)O1 (stereo not drawn)
inactive: [1] 56.3% | [2] 98.5% | [3] 102% | [4] 107% | [5] 111% | [6] 87.3% | [7] 129% | [8] 94% | [9] 96%

COc1cc(-c2cc(-c3ccc(N(C)C)cc3)nc(N3CCOCC3)c2C#N)cc(OC)c1OC
inactive: [2] 22.4% | [3] 37.9% | [4] 64.5% | [5] 55.9% | [6] 42.2% | [7] 87.9% | [8] 77.9%
active: [1] 9.28% | [9] 4.22%

O=C1Nc2cc(Cl)ccc2/C1=C\c1c(-c2ccc(F)cc2)nc2ccccn12
active: [4] -2.19% | [5] -26.3% | [7] -58.3% | [8] -4.87%
inactive: [1] 45.8% | [2] 34.5% | [3] 43.2% | [6] 14%

C[C@H]1[C@H]2[C@H]3CC[C@@H]4[C@@]5(C)CC[C@H](O)C(C)(C)[C@@H]5CC[C@@]4(C)[C@]3(C)CC[C@]23CO[C@]1(C)[C@@H](C(=O)/C=C\c1ccco1)C3
inactive: [1] 106% | [2] 99.3% | [3] 102% | [4] 111% | [5] 103% | [6] 108% | [7] 103% | [8] 95.8% | [9] 95.3%

O=C(CSc1nc2ccccc2[nH]1)NCc1ccccc1
inactive: [1] 101% | [2] 104% | [3] 95.4% | [4] 97.6% | [5] 101% | [6] 102% | [7] 105% | [8] 97.9% | [9] 102%

CCNc1nc2cc(Nc3ccnc4cc(Cl)ccc34)ccc2o1
inactive: [1] 80.9% | [2] 85.3% | [3] 71.8% | [4] 75.5% | [5] 84.8% | [6] 70.1% | [7] 80.9% | [8] 84.5% | [9] 52.3%

COC(=O)c1ccc2c(c1)[n+](=O)c(C(C)=O)c(C(F)(F)F)n2[O-]
active: [1] -48% | [2] 9.07% | [3] -12.9% | [4] -42% | [5] -31.4% | [6] -78.3% | [7] -92.8% | [8] -19.4% | [9] -40.7%

COc1cc(/C=C\c2cc(OC)c(OC)c(OC)c2)cc(NC(=O)/C=C/c2cc(OC)c(OC)c(OC)c2)c1OC
inactive: [1] 45% | [2] 56.6% | [3] 77.3% | [4] 61% | [5] 50.8% | [6] 52.8% | [7] 51.1% | [8] 68.6% | [9] 17.8%

O=C1Nc2ccccc2/C1=C\c1c(-c2ccccc2)nc2ccccn12
inactive: [1] 66% | [2] 68.9% | [3] 68.2% | [4] 78.8% | [5] 30.5% | [6] 46.3% | [7] 11.9% | [8] 69.5%

Cc1nn(-c2ccccc2)c(Cl)c1/C=N\N=c1/sc2ccccc2n1C
inactive: [1] 78.6% | [2] 98.2% | [3] 92.6% | [4] 117% | [5] 94.7% | [6] 96.2% | [7] 111% | [8] 104% | [9] 104%

C#Cc1cccc(NC(=O)Nc2cccc(NC(=O)CCl)c2)c1
active: [1] 9.12% [8.25 µM] | [2] -7.18% [8.25 µM] | [4] -35.9% [8.25 µM] | [6] -57% [8.25 µM] | [7] -70.8% [8.25 µM] | [9] -15.1% [8.25 µM]
inactive: [3] 12.8% [8.25 µM] | [5] 59% [8.25 µM] | [8] 29.6% [8.25 µM]

Cc1c(C)c([N+](=O)[O-])c(C)c([N+](=O)[O-])c1C
inactive: [1] 102% | [2] 104% | [3] 104% | [4] 99.5% | [5] 114% | [6] 104% | [7] 109% | [8] 102%

COc1ccc(/C=C/C(=O)Nc2cc(/C=C\c3cc(OC)c(OC)c(OC)c3)cc(OC)c2OC)cc1OC
active: [9] -11.2%
inactive: [1] 30.7% | [2] 34.2% | [3] 63.2% | [4] 47.7% | [5] 11.6% | [6] 40.1% | [7] 12.2% | [8] 29%

CN1CCN(CCNc2nccc(-c3c(-c4cccc(O)c4)nc4sccn34)n2)S1(=O)=O
inactive: [1] 48.7% | [2] 73.3% | [3] 68.6% | [4] 77.5% | [5] 47.1% | [6] 45.7% | [7] 81.5% | [8] 76.7% | [9] 101%

CC(C)(C)[Si](C)(C)OC1[C@@H](O[Si](C)(C)C(C)(C)C)[C@@H](CNC(=O)NC(=O)CCl)O[C@H]1n1cnc2c(NC(=O)Nc3ccccc3)ncnc21 (stereo partly drawn)
inactive: [1] 16.7% | [9] 20.3%
active: [2] 1.14% | [3] 5.37% | [4] -42.3% | [5] -92.9% | [6] -50.4% | [7] -82.1% | [8] -4.28%

CCCCCN1C=C/C(=C\C(=O)N(C)c2ccccc2Br)c2ccccc21
inactive: [10] 74.3% | [2] 88.7% | [3] 96% | [5] 94% | [6] 98.5% | [7] 97.4% | [8] 96.8% | [9] 100%

O=C1/C=C/[C@@H](O)[C@@H]2C[C@@H](O)C[C@H]2/C=C/CCC[C@H](CCc2cccc3ccccc23)O1
active: [6] 5.72% | [7] -48.1% | [9] 2.01%
inactive: [1] 22% | [2] 17.7% | [3] 24.6% | [4] 14.4% | [5] 18.1% | [8] 39.5%

COc1ccc(-c2cnc3c(-c4cccc5cnccc45)cnn3c2)cc1
inactive: [1] 40.8% | [2] 41.8% | [3] 96.1% | [4] 36.4% | [5] 68.6% | [6] 83.5% | [7] 73.4% | [8] 74% | [9] 56.3%

O=[N+]([O-])c1ccc(N=Nc2cc(S(=O)(=O)O)c3cccc(S(=O)(=O)O)c3c2O)cc1
inactive: [1] 104% | [2] 108% | [3] 113% | [4] 114% | [5] 102% | [6] 72.8% | [7] 121% | [8] 130% | [9] 104%

COc1cc(/C=C/C(=O)c2nc3cc(F)ccc3nc2C)cc(OC)c1OC
active: [1] -4.08%
inactive: [2] 36% | [3] 89.7% | [4] 77.8% | [5] 113% | [6] 34.8% | [7] 55.3% | [8] 61.4% | [9] 41.3%

O=C1Nc2ccc(F)cc2/C1=C\c1c(-c2ccccc2)nc2ccccn12
inactive: [1] 86.5% | [2] 74.7% | [3] 73.7% | [4] 94.6% | [5] 80.7% | [6] 47.6% | [7] 66.4% | [8] 71.8% | [9] 38.1%

COc1cc(C(=O)Nc2cc3c(cc2Oc2cc(C)cc(C)c2)C(=O)N(C)[C@@H](CC(=O)N(C)O)C(=O)N3)c(Br)c(OC)c1OC
active: [1] -26.2% | [2] 0.573% | [3] -18.6% | [4] -33.3% | [5] -0.559% | [6] -22.5% | [7] -35.5% | [8] -18.1%
inactive: [9] 17.9%

CCN(CC)CCn1c(=O)c2cc(OC)c(OC)cc2c2ccc3cc4c(cc3c21)OCO4
active: [10] -14.9%
inactive: [2] 53.2% | [4] 66.4% | [5] 32.8% | [6] 29% | [7] 62.4% | [8] 64.3% | [9] 29.9%

N#CC1=C(N)Oc2c(ccc3ccccc23)C1c1ccccc1Cl (stereo not drawn)
active: [2] 7.5% | [7] 5.72% | [9] -0.548%
inactive: [1] 30.1% | [3] 38.8% | [4] 42.2% | [5] 59.3% | [6] 24.9% | [8] 16.8%

Cn1cc(-c2nc(-c3c[nH]c4c(Cl)nccc34)cs2)c2cc(F)ccc21
inactive: [1] 90.1% | [2] 89.6% | [3] 119% | [4] 88% | [5] 100% | [6] 117% | [7] 114% | [8] 113% | [9] 111%

COC1=CC(=O)c2ccccc2C1=O
inactive: [1] 73% | [2] 65.4% | [3] 107% | [4] 70.4% | [5] 101% | [6] 83.6% | [7] 24.5% | [8] 100% | [9] 60.8%

Cc1ccc(C(=O)/C(=C/c2ccc([N+](=O)[O-])cc2)SCc2ccc(Cl)cc2)cc1
inactive: [10] 11.4% | [3] 85.1% | [4] 58.8% | [5] 101% | [6] 74.7% | [7] 47.6% | [8] 88.2% | [9] 72%

CCCCCCCC(=O)OCC/C=C/C1OC1C1OC(=O)/C=C\C=C\C(=O)N(C(C)=O)C(=O)/C=C(/C)CCC2OC2C1OC(=O)NC(C)=O (stereo not drawn)
inactive: [1] 45.2% | [2] 85.1% | [3] 79.5% | [4] 97.2% | [5] 96% | [6] 62.7% | [7] 61.2% | [8] 87.5% | [9] 78.1%

COc1ccc(-c2nc(S(=O)(=O)c3ccccc3)c(S(=O)CC(=O)N3CCC(C)CC3)o2)cc1 (stereo not drawn)
active: [1] -14.6% | [7] -42.6%
inactive: [2] 33.9% | [3] 48% | [4] 28.8% | [5] 92.2% | [6] 25.6% | [8] 77.7%

CCC(CC)NCC(C)(C)O
inactive: [10] 93.4% | [2] 99% | [4] 105% | [5] 110% | [6] 98% | [7] 119% | [8] 107% | [9] 106%

— PubChem BioAssay (NCI)
